Results on 60 compounds are retold here after PubChem BioAssay AID1851 (National Center for Advancing Translational Sciences (NCATS), 2009).

In all, about 16,000 compounds went through this assay and about 5,800 (36%) were called active. Inconclusive results (about 23%) are left out. The list shows a part of the results. A number with no mark means an inactive call. Calls come from the whole dose curve; as a rule, active = well fitted curve in the direction sought with a large enough effect; inconclusive = small, poorly fitted or top-dose-only effect, or effect the other way; inactive = no such curve, though single readings can be large or run the other way.
% is set by controls: 0 for no effect and ±100 for the full control effect.

For the experiment, the target named is Cytochrome P450 2C19 (Homo sapiens) (UniProt P33261). Briefly: Cytochrome panel assay with activity outcomes. As to conditions: recombinant CYP, pro-luciferin dealkylation, luminescence, p450-cyp2c19; series mostly up to 57.1 µM; activity, negative = inhibition: at the top concentration.
Sequence of Cytochrome P450 2C19 (Homo sapiens) (P33261 whole entry, looked up): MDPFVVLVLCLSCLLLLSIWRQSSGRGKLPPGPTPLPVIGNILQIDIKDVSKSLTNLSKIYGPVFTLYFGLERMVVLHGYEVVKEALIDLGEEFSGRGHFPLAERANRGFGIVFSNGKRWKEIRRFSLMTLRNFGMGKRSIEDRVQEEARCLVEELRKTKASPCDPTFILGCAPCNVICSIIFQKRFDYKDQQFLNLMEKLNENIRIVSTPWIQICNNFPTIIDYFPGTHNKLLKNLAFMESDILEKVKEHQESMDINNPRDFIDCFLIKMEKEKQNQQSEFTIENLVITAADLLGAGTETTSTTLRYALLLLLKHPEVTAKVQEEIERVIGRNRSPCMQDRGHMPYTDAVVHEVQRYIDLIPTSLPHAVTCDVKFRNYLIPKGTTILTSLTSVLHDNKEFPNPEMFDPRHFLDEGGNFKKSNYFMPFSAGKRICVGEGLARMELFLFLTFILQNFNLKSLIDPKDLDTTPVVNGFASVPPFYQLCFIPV
Consider `Cc1c(N2C(=O)/C(=C3/C(=O)N(C)c4ccccc43)SC2=S)c(=O)n(-c2ccccc2)n1C`, for which the AC50 (as a rule, the concentration at which the activity in the assay is half-maximal) was 2.82 µM (active).
Still for that read-out and setting: then `COc1cc2c(C(=O)NCc3ccc(C)o3)cn(CC(C)C)c(=O)c2cc1OC`, with 35.5 µM (active).
`CN(C)Cc1ccccc1-c1cc(N(C)Cc2ccco2)ncn1`: the “activity, negative = inhibition” value is 37.8%.
Same read-out and setting: then `O=C(Nc1cnc2ccccc2c1)c1cccc(-n2cnnn2)c1`, with 1.85%.
Turning to `CC(=O)Nc1ccc(N2CCCCC2)cc1`, the AC50 is 31.6 µM (active).
On to `Nc1ncnc2c1ncn2[C@H]1O[C@@H](C(=O)O)[C@@H](O)[C@H]1O`, for which the “activity, negative = inhibition” value was -9.53% [at 11.4 µM].
On to `O=C(O)Cc1ccc(O)c(O)c1`, for which the “activity, negative = inhibition” value was -5.87%.
In the case of `CCOC(=O)C1C(=O)C=C(c2ccc(C)cc2)CC1c1ccco1` (stereo not given), the AC50 was 3.98 µM (active).
On to `CCC/C=C(\CCC)C(NS(=O)(=O)c1cccs1)c1ccc(C(=O)OC)cc1` (stereo not given), for which the AC50 was 0.794 µM (active).
Regarding `COC(=O)[C@@]1(Cc2ccc(F)cc2)[C@H]2c3cc(C(=O)N4CCCC4)n(CCc4ccc(OC)c(Br)c4)c3C[C@H]2CN1C(=O)c1ccccc1`, the AC50 was 5.01 µM (active).
With `CN(C)CCCO[C@H]1[C@H]([C@H](O)CO)O[C@H]2OC(C)(C)O[C@@H]21`, the “activity, negative = inhibition” value was 36.3%.
Take `N#CC(c1ccc(Cl)cc1)(c1ncc(C(F)(F)F)cc1Cl)N1CCOCC1` (stereo not given): the AC50 was 11.2 µM (active).
Turning to `CC1(C)OC(=O)NC1=O`, the activity, negative = inhibition is 24.8% [at 25.6 µM].
On the same count and under the same terms, with `O=C(N/C(=C/c1cccs1)c1nc2ccccc2[nH]1)c1ccccc1` the figure was -29.6%; with `CSc1c(-c2ccccc2)nc2ccc(Cl)cc2c1C(=O)O`, -17.1%.
Consider `COc1ccc(CNn2c(C)nc3ccccc3c2=O)cc1`, for which the AC50 is 0.316 µM (active).
As for `CCOC(=O)c1cc2sc(C)cc2n1CC(=O)N1CCN(C(=O)c2ccco2)CC1`, the AC50 is 25.1 µM (active).
Turning to `COc1ccc(C2CC(=O)c3cnc(Nc4cc(C)cc(C)c4)nc3C2)cc1` (stereo not given), the AC50 was 11.2 µM (active).
In the case of `NS(=O)(=O)c1cc2c(cc1Cl)N[C@@H](C(Cl)Cl)NS2(=O)=O`, the activity, negative = inhibition is 4.71% [at 25.6 µM].
Consider `N#CCCn1cc(/C=N/O)c(-c2ccc(Cl)cc2)n1`, for which the AC50 is 7.94 µM (active).
Regarding `Cc1c2c(nc3ccccc13)-c1cccc(=O)n1C2`, the “activity, negative = inhibition” value is -10.1%.
`CC(C)COCC1CC2(CC(C)(c3csc(N)n3)OC2=O)C(=O)O1` (stereo not given): the AC50 was 15.8 µM (active).
With `CNC(=S)N1CCN(c2cccc(OC)c2)CC1`, the AC50 was 7.08 µM (active).
On the same count and under the same terms, with `CCCOc1ccc(Cn2c(C)nc([N+](=O)[O-])c2SCC(O)COC)cc1[N+](=O)[O-]` (stereo not given) the figure was 2.82 µM (active); with `FC(F)(F)c1ccccc1-c1cncnc1Nc1ccccc1`, 7.94 µM (active); with `COc1ccccc1CCn1c(=O)c(-c2ccc(F)cc2)nc2cncnc21`, 0.316 µM (active).
Regarding `O=C(c1cccc(F)c1)N1CCC2(CCCN(Cc3ccncc3)C2)CC1`, the AC50 is 10 µM (active).
For `O=C(c1cc(C(F)(F)F)cc(C(F)(F)F)c1)N1CCC[C@@]2(CCN(c3ccccn3)C2)C1`, the “activity, negative = inhibition” value was -29.6%.
For `Cc1ccc(-c2ccc(/C=N\NC(=O)c3cc4c(ccc5ccccc54)o3)o2)cc1[N+](=O)[O-]`, the “activity, negative = inhibition” value was -10.5%.
For the compound `COc1ccc(NC(=O)N2CC3(CCN(S(=O)(=O)c4ccccc4)CC3)C2)cc1`, the “activity, negative = inhibition” value was -20.5%.
The same measure, in the same setting: then `CC(C)c1cc(CN(C)C)c(O)c(C(C)(C)C)c1`, with -2.3% [at 11.4 µM]; and `Cc1ccc(C(=O)N/N=C\c2cccn2C)cn1`, with 18.1%.
For the compound `Nc1ccccc1S[C@@H](C[N+](=O)[O-])c1ccc2c(c1)OCO2`, the AC50 is 1.58 µM (active).
On the same count and under the same terms, with `Clc1ccc(-c2nnc(-c3ccccc3)c(N3CCSCC3)n2)cc1` the figure was 14.1 µM (active).
As for `c1ccc2c(CSCCc3ccncc3)cccc2c1`, the AC50 was 0.0794 µM (active).
Same read-out and setting: then `O=C(N/N=C/c1c(Nc2cccc(C(F)(F)F)c2)nc2ccccn2c1=O)c1ccccc1`, with 7.08 µM (active); and `CC1CCN(C(=O)c2ccc(COc3ccccc3Cl)o2)CC1`, with 8.91 µM (active).
With `Cn1nnnc1SCC(=O)Nc1ccccc1[N+](=O)[O-]`, the “activity, negative = inhibition” value was -18%.
For the compound `CCOC(=O)CC(Nc1nc(N2CCOCC2)nc(N2CCOCC2)n1)c1ccccc1Cl` (stereo not given), the AC50 is 3.16 µM (active).
Same read-out and setting: with `CNC(=O)[C@H](C)[C@H]1C[C@]1(C)[C@H](NC(=O)OCc1ccccc1)c1ccccc1` the figure was 1 µM (active).
The same measure, in the same setting: then `Cc1noc(C)c1-c1cncnc1N(C)Cc1ccco1`, with 2.51 µM (active).
Take `CC(C)C12CC[C@@]3(CC[C@H]4[C@@](C)(CCC[C@]4(C)C(=O)O)[C@@H]3C1)[C@@H](CN)C2`: the activity, negative = inhibition was 8.51% [at 11.4 µM].
Consider `Nc1nc(SCc2ccccc2Cl)cc(C(=O)O)n1`, for which the activity, negative = inhibition is 35% [at 11.4 µM].
Still for that read-out and setting: then `CCOc1ccc(/C(O)=C2/C(=O)C(=O)N(CC3CCCO3)C2c2ccc(C)o2)cc1` (stereo not given), with -29%; and `CCCCCCCCC(=O)NCc1cc(OC)c(O)cc1I`, with -37.1%; and `COc1ccc(N=C2S/C(=C\c3ccc(C)s3)C(=O)N2CC(C)C)cc1`, with -27%.
As to `CSc1ccc(CNc2ccc(C)c(C)c2)cc1`, the AC50 was 0.0316 µM (active).
As to `Cc1c(S(=O)(=O)O)ccc(N=Nc2c(O)c(C(=O)O)cc3ccccc23)c1Cl`, the activity, negative = inhibition was 14.5% [at 11.4 µM].
For `COc1ccc(-n2c(=O)c(-c3ccc(F)cc3)nc3cncnc32)cc1`, the “activity, negative = inhibition” value is -4.36%.
As for `O=C(O)c1ccc(C(=O)c2ccccc2C(=O)O)cc1C(=O)O`, the “activity, negative = inhibition” value was -5.18% [at 11.4 µM].
`O=C1C=C(NCC2CCCO2)C2(CCCCC2)O1` (stereo not given): the “activity, negative = inhibition” value is -39.1%.
The same measure, in the same setting: with `O=C(c1ccccc1-c1nc(-c2ccccc2)no1)N1CCOCC1` the figure was -3.39%.
Same read-out and setting: then `Cn1c(=O)c(-c2ccc(Cl)cc2)nc2cnc(N3CCOCC3)nc21`, with -5.23%.
For `Cc1cc(C)n(-c2nc3ccccc3c(=O)n2OCc2ccc(Cl)cc2)n1`, the AC50 is 0.398 µM (active).
Turning to `CC1Cc2ccccc2N1C(=O)CN1C(=O)COc2ccccc21` (stereo not given), the AC50 was 3.16 µM (active).
With `CN(C)C[C@H]1CCC2=C(C1=O)C(c1ccc(Cl)c(Cl)c1)C1=C(CC[C@H](CN(C)C)C1=O)O2`, the activity, negative = inhibition is 13.9% [at 11.4 µM].
On the same count and under the same terms, then `Cc1nnsc1SC(C)C(=O)O` (stereo not given), with -14.3%.
On to `CN1CCN(c2ccncc2S(=O)(=O)N2CCN(C)CC2)CC1`, for which the “activity, negative = inhibition” value is 15.7% [at 11.4 µM].
With `c1cc2c(cc1C1CCCCC1)c1c3n2CCN[C@H]3CCC1`, the AC50 was 1 µM (active).
Turning to `COc1ccccc1-c1nc(N(C)C)c2ccccc2n1`, the “activity, negative = inhibition” value was -17.2%.
